Measured values taken from ChEMBL document CHEMBL2218924, “A broad activity screen in support of a chemogenomic map for kinase signalling research and drug discovery” (Biochem J, 2013).

Columns and labels:
[1] = target: T1, Dual specificity mitogen-activated protein kinase kinase 6 (Homo sapiens) (UniProt P52564); conditions: at 1 µM
T1 sequence (whole entry): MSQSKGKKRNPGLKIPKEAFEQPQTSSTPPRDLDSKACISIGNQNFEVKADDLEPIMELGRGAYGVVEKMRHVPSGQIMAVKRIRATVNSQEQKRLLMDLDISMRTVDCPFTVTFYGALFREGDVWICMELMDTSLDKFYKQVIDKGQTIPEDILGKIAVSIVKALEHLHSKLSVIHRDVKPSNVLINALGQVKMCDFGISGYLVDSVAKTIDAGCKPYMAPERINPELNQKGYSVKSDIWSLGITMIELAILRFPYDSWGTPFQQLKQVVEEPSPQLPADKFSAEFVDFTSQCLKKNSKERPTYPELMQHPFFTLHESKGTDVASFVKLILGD

[2] = target: T1, Dual specificity mitogen-activated protein kinase kinase 6 (Homo sapiens); conditions: at 10 µM
[3] = target: T2, Dual specificity mitogen-activated protein kinase kinase 7 (Homo sapiens) (UniProt O14733); conditions: at 1 µM
T2 sequence (whole entry): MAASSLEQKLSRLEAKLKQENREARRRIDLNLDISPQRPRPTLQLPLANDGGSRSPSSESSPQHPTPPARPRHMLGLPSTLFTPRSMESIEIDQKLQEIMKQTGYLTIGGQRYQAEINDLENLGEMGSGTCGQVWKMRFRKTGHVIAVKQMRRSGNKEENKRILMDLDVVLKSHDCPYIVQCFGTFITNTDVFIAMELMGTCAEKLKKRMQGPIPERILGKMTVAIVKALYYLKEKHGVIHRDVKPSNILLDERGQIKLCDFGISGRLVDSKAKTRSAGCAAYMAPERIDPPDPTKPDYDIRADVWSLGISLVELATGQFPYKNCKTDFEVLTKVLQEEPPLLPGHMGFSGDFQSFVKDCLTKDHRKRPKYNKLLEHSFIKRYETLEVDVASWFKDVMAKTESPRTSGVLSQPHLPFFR

[4] = target: T2, Dual specificity mitogen-activated protein kinase kinase 7 (Homo sapiens); conditions: at 10 µM
[5] = target: Myosin light chain kinase, smooth muscle (Homo sapiens) (UniProt Q15746); conditions: at 1 µM
[6] = target: Myosin light chain kinase, smooth muscle (Homo sapiens) (UniProt Q15746); conditions: at 10 µM
[7] = target: Mitogen-activated protein kinase kinase kinase 9 (Homo sapiens) (UniProt P80192); conditions: at 1 µM
Chain of Mitogen-activated protein kinase kinase kinase 9 (Homo sapiens) (P80192 whole entry, looked up): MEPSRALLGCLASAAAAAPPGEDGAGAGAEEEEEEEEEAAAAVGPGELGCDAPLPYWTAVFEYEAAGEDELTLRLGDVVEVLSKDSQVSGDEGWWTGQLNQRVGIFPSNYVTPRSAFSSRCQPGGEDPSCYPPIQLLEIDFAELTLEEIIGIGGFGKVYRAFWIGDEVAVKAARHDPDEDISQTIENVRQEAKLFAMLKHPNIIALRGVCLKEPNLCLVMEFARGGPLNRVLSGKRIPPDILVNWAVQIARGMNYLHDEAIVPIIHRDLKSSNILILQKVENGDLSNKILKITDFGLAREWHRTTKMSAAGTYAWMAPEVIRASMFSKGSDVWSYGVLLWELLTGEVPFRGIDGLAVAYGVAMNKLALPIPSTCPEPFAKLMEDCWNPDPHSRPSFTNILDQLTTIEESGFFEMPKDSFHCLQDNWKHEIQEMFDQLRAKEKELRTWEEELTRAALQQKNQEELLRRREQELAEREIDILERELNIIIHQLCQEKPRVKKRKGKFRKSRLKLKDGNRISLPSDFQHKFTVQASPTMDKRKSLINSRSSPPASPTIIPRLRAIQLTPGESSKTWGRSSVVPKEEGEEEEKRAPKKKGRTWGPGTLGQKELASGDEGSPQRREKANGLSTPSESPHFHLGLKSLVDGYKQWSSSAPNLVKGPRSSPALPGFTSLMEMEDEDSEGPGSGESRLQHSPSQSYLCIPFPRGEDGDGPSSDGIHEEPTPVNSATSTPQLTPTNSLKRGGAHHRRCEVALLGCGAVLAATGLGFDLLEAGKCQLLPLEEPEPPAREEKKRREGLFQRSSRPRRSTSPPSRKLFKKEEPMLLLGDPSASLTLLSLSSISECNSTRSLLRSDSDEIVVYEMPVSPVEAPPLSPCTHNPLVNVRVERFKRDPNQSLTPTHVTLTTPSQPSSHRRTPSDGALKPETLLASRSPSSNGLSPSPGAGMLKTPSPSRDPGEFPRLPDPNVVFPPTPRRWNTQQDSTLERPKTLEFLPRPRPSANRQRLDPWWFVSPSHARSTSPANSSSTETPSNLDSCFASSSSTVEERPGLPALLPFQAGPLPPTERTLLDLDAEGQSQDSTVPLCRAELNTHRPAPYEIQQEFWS

[8] = target: Mitogen-activated protein kinase kinase kinase 9 (Homo sapiens) (UniProt P80192); conditions: at 10 µM
[9] = target: Serine/threonine-protein kinase MRCK alpha (Homo sapiens) (UniProt Q5VT25); conditions: at 1 µM
[10] = target: Serine/threonine-protein kinase MRCK alpha (Homo sapiens) (UniProt Q5VT25); conditions: at 10 µM
[11] = target: Serine/threonine-protein kinase MRCK beta (Homo sapiens) (UniProt Q9Y5S2); conditions: at 1 µM
Chain of Serine/threonine-protein kinase MRCK beta (Homo sapiens) (Q9Y5S2 whole entry): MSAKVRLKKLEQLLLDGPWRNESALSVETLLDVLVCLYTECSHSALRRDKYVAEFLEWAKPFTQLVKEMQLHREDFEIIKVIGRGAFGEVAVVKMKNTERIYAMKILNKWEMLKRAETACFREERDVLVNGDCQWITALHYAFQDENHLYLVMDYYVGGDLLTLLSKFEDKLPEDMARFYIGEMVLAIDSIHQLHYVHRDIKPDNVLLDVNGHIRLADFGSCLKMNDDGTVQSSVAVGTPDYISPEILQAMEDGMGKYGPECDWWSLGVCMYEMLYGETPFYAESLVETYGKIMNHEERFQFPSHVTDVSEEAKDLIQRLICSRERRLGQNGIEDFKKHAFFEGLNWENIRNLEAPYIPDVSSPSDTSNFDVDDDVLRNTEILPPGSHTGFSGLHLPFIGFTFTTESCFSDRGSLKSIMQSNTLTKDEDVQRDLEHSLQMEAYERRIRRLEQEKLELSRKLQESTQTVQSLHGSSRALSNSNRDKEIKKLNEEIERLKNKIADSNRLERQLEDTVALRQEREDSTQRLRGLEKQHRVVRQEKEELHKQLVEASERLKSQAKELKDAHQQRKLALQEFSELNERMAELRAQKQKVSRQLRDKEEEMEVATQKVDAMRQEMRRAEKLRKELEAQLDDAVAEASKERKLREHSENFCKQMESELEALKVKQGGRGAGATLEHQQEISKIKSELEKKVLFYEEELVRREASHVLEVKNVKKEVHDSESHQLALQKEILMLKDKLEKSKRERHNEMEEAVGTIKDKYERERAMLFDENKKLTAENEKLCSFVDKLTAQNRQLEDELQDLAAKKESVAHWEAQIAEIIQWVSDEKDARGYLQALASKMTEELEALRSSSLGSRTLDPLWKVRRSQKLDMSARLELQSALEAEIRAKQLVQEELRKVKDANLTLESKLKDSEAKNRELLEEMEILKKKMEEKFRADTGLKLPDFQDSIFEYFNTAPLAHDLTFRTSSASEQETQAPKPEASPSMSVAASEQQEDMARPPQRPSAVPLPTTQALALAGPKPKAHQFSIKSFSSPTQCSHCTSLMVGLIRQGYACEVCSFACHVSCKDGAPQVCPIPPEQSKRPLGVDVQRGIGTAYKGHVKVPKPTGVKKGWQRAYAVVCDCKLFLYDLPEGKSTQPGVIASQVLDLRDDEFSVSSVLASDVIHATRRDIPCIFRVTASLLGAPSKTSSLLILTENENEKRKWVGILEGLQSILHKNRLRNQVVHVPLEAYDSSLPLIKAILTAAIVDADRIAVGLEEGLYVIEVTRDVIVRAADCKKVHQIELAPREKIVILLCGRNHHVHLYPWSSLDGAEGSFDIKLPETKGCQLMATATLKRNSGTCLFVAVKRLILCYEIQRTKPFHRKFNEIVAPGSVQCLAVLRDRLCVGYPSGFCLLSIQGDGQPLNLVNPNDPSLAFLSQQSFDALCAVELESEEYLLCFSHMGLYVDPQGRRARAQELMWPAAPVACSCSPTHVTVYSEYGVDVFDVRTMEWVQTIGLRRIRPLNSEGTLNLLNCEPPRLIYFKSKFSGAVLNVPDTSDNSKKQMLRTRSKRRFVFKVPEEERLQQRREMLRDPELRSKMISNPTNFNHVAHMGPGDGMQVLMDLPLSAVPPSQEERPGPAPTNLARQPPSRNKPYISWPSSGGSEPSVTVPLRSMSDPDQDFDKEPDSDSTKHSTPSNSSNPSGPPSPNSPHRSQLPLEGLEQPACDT

[12] = target: Serine/threonine-protein kinase MRCK beta (Homo sapiens) (UniProt Q9Y5S2); conditions: at 10 µM
[13] = target: Ribosomal protein S6 kinase alpha-5 (Homo sapiens) (UniProt O75582); conditions: at 1 µM
Chain of Ribosomal protein S6 kinase alpha-5 (Homo sapiens) (O75582 whole entry, looked up): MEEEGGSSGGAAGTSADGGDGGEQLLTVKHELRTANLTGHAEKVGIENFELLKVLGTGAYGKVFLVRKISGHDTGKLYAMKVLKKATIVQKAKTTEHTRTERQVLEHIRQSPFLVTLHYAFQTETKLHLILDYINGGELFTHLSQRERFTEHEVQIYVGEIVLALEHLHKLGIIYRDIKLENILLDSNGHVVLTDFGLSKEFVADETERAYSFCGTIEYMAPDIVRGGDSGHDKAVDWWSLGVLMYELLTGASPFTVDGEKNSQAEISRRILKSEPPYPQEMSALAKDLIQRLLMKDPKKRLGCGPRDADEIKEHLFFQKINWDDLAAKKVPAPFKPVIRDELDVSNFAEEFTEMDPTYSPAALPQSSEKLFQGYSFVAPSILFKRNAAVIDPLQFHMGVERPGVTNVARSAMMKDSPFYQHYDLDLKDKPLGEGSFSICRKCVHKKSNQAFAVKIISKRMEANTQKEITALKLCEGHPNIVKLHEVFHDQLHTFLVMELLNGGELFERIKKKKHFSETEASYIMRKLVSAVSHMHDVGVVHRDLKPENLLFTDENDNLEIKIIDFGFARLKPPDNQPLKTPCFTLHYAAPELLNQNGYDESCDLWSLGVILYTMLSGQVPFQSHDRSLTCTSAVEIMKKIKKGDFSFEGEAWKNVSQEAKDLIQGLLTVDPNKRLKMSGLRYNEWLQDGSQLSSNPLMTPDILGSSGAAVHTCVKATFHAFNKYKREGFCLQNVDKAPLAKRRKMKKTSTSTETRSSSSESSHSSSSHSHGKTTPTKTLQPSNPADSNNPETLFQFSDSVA

[14] = target: Ribosomal protein S6 kinase alpha-5 (Homo sapiens) (UniProt O75582); conditions: at 10 µM
[15] = target: Ribosomal protein S6 kinase alpha-4 (Homo sapiens) (UniProt O75676); conditions: at 1 µM
Chain of Ribosomal protein S6 kinase alpha-4 (Homo sapiens) (O75676 whole entry, looked up): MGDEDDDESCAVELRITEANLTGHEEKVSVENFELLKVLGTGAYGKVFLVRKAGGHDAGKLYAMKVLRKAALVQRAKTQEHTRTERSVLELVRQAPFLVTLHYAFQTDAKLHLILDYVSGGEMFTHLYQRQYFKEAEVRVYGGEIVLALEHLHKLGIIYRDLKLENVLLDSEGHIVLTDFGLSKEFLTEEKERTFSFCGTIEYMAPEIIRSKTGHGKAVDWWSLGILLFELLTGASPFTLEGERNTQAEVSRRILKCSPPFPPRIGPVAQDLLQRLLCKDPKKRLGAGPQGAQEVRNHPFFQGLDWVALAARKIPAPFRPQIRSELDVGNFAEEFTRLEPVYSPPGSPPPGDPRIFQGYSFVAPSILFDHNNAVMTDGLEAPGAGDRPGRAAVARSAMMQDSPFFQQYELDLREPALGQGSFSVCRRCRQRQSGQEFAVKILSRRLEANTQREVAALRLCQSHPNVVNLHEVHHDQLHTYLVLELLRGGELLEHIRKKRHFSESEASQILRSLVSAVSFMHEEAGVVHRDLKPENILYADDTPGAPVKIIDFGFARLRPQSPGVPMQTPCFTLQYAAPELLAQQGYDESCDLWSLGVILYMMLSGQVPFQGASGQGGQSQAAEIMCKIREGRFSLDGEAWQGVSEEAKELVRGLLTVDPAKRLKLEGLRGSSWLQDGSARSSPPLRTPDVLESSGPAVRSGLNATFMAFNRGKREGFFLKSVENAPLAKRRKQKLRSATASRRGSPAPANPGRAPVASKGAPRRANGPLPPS

[16] = target: Ribosomal protein S6 kinase alpha-4 (Homo sapiens) (UniProt O75676); conditions: at 10 µM
[17] = target: SRSF protein kinase 3 (Homo sapiens) (UniProt Q9UPE1); conditions: at 1 µM
Chain of SRSF protein kinase 3 (Homo sapiens) (Q9UPE1 whole entry): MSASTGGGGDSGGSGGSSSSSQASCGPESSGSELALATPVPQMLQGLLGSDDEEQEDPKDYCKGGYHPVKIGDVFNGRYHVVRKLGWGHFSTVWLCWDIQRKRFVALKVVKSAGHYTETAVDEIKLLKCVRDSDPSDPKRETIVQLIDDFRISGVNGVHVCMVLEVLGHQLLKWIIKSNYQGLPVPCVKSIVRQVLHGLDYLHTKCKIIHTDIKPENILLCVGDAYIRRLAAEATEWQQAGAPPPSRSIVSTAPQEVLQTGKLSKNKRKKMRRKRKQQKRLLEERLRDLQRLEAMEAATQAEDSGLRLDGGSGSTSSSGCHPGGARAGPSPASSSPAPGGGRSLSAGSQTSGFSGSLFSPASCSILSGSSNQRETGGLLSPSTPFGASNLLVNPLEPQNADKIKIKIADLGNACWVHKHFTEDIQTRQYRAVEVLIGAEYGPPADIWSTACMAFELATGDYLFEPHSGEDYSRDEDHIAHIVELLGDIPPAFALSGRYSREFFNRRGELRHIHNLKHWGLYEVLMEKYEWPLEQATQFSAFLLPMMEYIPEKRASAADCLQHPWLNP

[18] = target: SRSF protein kinase 3 (Homo sapiens) (UniProt Q9UPE1); conditions: at 10 µM
[19] = target: T3, Serine/threonine-protein kinase 4 (Homo sapiens) (UniProt Q13043); conditions: at 1 µM
T3 sequence (whole entry): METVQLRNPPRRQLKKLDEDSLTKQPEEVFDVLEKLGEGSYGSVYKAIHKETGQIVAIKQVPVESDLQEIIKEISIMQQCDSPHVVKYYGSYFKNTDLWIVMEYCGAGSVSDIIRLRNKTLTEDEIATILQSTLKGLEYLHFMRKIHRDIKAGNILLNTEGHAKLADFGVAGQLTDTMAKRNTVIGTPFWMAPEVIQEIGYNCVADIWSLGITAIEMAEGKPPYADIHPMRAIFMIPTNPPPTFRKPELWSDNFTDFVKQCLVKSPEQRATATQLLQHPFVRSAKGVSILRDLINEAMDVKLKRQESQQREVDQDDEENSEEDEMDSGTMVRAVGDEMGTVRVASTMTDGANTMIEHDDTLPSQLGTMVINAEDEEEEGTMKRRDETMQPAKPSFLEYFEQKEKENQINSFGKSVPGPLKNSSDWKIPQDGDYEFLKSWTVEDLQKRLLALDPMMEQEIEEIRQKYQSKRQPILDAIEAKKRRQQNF

[20] = target: T3, Serine/threonine-protein kinase 4 (Homo sapiens); conditions: at 10 µM

SMILES | residual activity [1] [%] | residual activity [2] [%] | residual activity [3] [%] | residual activity [4] [%] | residual activity [5] [%] | residual activity [6] [%] | residual activity [7] [%] | residual activity [8] [%] | residual activity [9] [%] | residual activity [10] [%] | residual activity [11] [%] | residual activity [12] [%] | residual activity [13] [%] | residual activity [14] [%] | residual activity [15] [%] | residual activity [16] [%] | residual activity [17] [%] | residual activity [18] [%] | residual activity [19] [%] | residual activity [20] [%]
CCOc1cc2ncnc(Nc3cccc(Br)c3)c2cc1OCC | 81 | 44 | 91 | 72 | 69 | 41 | 72 | 26 | 88 | 99 | 84 | 72 | 117 | 101 | 105 | 88 | 113 | 76 | 83 | 61
CCN(CC)CCCCN1c2ccccc2Oc2ccc(Cl)cc21 | 99 | 119 | 120 | 118 | 79 | 102 | 93 | 102 | 133 | 119 | 108 | 99 | 146 | 119 | 111 | 116 | 104 | 97 | 106 | 100
COc1cc2ncnc(Nc3ccc(Oc4ccccc4)cc3)c2cc1OC | 79 | 83 | 87 | 81 | 72 | 91 | 18 | 4 | 103 | 134 | 99 | 114 | 137 | 129 | 89 | 135 | 105 | 81 | 99 | 93
CCC(=O)Nc1ccc2ncnc(Nc3cccc(Br)c3)c2c1 | 77 | 108 | 94 | 89 | 68 | 82 | 89 | 78 | 109 | 101 | 89 | 77 | 113 | 112 | 94 | 116 | 94 | 84 | 91 | 95
CC(=O)O/N=C1\C(=C2\C(=O)Nc3cc(Br)ccc32)Nc2ccccc21 | 96 | 76 | 83 | 105 | 90 | 71 | 55 | 16 | 93 | 101 | 96 | 91 | 99 | 85 | 100 | 74 | 96 | 102 | 50 | 23
CC#CC(=O)Nc1cc2c(Nc3ccc(F)c(Cl)c3)ncnc2cn1 | 77 | 140 | 97 | 90 | 73 | 110 | 98 | 100 | 98 | 87 | 95 | 79 | 123 | 102 | 97 | 105 | 90 | 74 | 90 | 84
O=C1NC(=O)c2cc(Nc3ccc(F)cc3)c(Nc3ccc(F)cc3)cc21 | 72 | 58 | 98 | 97 | 55 | 70 | 86 | 75 | 100 | 111 | 79 | 64 | 128 | 93 | 97 | 91 | 106 | 84 | 92 | 100
O=C1NC(=O)c2c1c1c3ccccc3[nH]c1c1[nH]c3cc(Br)ccc3c21 | 94 | 87 | 87 | 86 | 27 | 37 | 85 | 31 | 87 | 88 | 85 | 85 | 94 | 84 | 87 | 76 | 92 | 86 | 92 | 38
O=C1NC(=O)/C(=C/c2ccc3c(c2)OC(F)(F)O3)S1 | 72 | 93 | 96 | 99 | 77 | 72 | 96 | 99 | 112 | 104 | 106 | 85 | 133 | 112 | 105 | 97 | 100 | 74 | 100 | 107
Ic1cccc(CSc2nnc(-c3ccncc3)o2)c1 | 100 | 77 | 70 | 94 | 84 | 68 | 90 | 88 | 123 | 87 | 87 | 82 | 95 | 82 | 65 | 53 | 90 | 92 | 106 | 101
CC[n+]1c(/C=C/N(C)c2ccccc2)n(-c2ccccc2)c2ccc(-c3nc4ccccc4s3)cc21 | 80 | 133 | 108 | 107 | 80 | 34 | 105 | 103 | 99 | 122 | 98 | 83 | 139 | 99 | 108 | 96 | 107 | 82 | 103 | 73
Cn1cnc2cc3c(Nc4cccc(Br)c4)ncnc3cc21 | 83 | 74 | 96 | 74 | 74 | 94 | 64 | 40 | 105 | 87 | 88 | 92 | 107 | 95 | 102 | 102 | 101 | 81 | 97 | 101
Oc1c2ccccc2c2c3c(cccc13)N=N2 | 82 | 13 | 58 | 6 | 29 | 3 | 13 | 4 | 115 | 116 | 90 | 95 | 93 | 69 | 76 | 36 | 90 | 82 | 52 | 21
